Source: PubChem
A selection: hits, their analogues and other compounds. The true share with any hit is near 7.3%.
NPC1 promoter act = activates the NPC1 promoter; Huh7 NPC1 promoter luciferase reporter, 24 h; Potency, µM (titrated, usually from 9.22 µM), for inactives: at the top dose activation, hits mostly activators; 320,000 compounds, 2.4% hits; AID 485313; note: % of control where 0% means no effect; nearly all actives have a fitted effect of over 60% in size
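Quantitative HTS used a cell-based reporter: Huh7 cells stably bearing the NPC1 promoter upstream of luciferase were treated with compounds for 24 h, and promoter activation was read as luminescence.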
SMN2 splice enh = increases expression of the SMN2 splice variant | HEK293 SMN2-luciferase splicing reporter, luminescence, 30-36 h | Potency, µM (series often up to 46.1 µM), inactives show top-dose activity change, positive = activation, usual class: activators | 210,000 compounds, 2.8% hits; note: % of control where 0% means no effect; nearly all actives have a fitted effect of over 55% in size
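HEK293 cells carry an SMN2 minigene-luciferase reporter in which exon 7 inclusion puts luciferase in frame. Cells were seeded at 2000 cells/well, attached for 10-12 hours, then exposed to compounds for 30-36 hours at 37C before ONE-Glo luminescence.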
FLuc counter = inhibits or activates purified firefly luciferase, miR-21 counter-screen | AID 588342 | 360,000 compounds, 6.9% hits | purified FLuc, Km substrates, luminescence inhibition | Potency, µM (top dose mostly 57.5 µM), for the others: at the top dose activity change, negative = inhibition, usual class: inhibitors;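 note: plate controls were vehicle for no effect and reference inhibitor for full effect; nearly all actives have a fitted effect of over 55% in size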
Target sequence (P08659 whole entry, looked up): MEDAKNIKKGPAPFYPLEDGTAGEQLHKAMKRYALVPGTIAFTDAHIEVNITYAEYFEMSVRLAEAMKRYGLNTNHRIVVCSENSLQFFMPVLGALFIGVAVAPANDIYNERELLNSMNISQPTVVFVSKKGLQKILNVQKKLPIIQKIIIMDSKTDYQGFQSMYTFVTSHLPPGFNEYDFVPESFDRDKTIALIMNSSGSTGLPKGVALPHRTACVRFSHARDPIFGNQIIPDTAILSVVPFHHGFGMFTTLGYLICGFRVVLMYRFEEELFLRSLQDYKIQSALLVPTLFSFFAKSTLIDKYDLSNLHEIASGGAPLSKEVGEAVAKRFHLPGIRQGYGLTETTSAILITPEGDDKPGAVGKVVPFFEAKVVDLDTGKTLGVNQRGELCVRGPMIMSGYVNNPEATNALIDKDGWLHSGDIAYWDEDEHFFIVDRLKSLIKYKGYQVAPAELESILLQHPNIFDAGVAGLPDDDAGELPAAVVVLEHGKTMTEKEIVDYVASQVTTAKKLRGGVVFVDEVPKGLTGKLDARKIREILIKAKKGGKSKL
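Biochemical qHTS of compounds, final roughly 60 µM downward over six points, against 10 nM purified firefly luciferase using Km concentrations of substrates (10 uM D-luciferin, 10 uM ATP) in Tris acetate pH 7.5 buffer; luminescence output.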
Rab9 promoter act = activators of Rab9 promoter | Huh7 Rab9 promoter-luciferase reporter, luminescence, 24 h | Potency, µM (series often up to 9.22 µM), inactives show at the highest dose activation, negative = inhibition, most hits filed as activators | 320,000 compounds, 2.8% hits | AID 485297; note: % of control where 0% means no effect; nearly all actives have a fitted effect of over 60% in size
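Promoter activation is measured as luciferase luminescence in Huh7 cells stably transfected with a Rab9 promoter–luciferase construct, following 24 h compound exposure at 37 °C and 10 min reagent incubation at ambient temperature.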
uPA surface inh = blocks generation of uPA at the cell surface. Potency, µM (doses to about 38.3 µM), for the others: at the top dose activity change, negative = inhibition, actives largely listed as inhibitors. 330,000 compounds, 0.31% hits. cell surface uPA generation assay, qHTS. AID 540303; active = well fitted inhibition curve with a large enough effect; inconclusive = small, poorly fitted or top-dose-only effect; inactive = no such curve, though single readings can be large or run the other way; tested in mouse RAW 264.7 cells; note: % is set by controls: 0 for no effect and ±100 for the full control effect; nearly all actives have a fitted effect of over 55% in size
ELG1 genotoxic = genotoxicity induction in ELG1-luciferase HEK293T cells; HEK293T ELG1-luciferase reporter, luminescence, 16 h; Potency, µM (titrated, usually from 46 µM), inactives show at the highest dose activity change, positive = activation, actives largely listed as activators; 330,000 compounds, 1.3% hits; note: % of control where 0% means no effect; nearly all actives have a fitted effect of over 60% in size
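ELG1-luciferase HEK293T cells, 2,000/well; compound pinned in; 16 hr, 37 °C, 5% CO2; ONE-Glo, 30 min RT; luminescence on CCD imager.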
* hit, by the source's call; ? = inconclusive; · = not tested or not shown; [ ] = remark or other dose. Unless noted, calls come from the whole dose curve; as a rule, active = well fitted curve in the direction sought with a large enough effect; inconclusive = small, poorly fitted or top-dose-only effect, or another doubt; inactive = no such curve, though single readings can be large; an effect the other way counts as inactive or inconclusive. Potency is the fitted concentration of half-maximal effect.

SMILES	NPC1 promoter act	SMN2 splice enh	FLuc counter	Rab9 promoter act	uPA surface inh	ELG1 genotoxic
Cc1cc(/C=N/NC(=O)C(O)(c2ccccc2)c2ccccc2)c(C)n1-c1cccc(C(=O)O)c1	-0.1%	·	-6.9%	0.7%	10.6%	-1.2%
CC1Cc2ccccc2N1C(=O)CSc1nncn1C (configuration not stated)	-1.8%	15.8%	-1.1%	6.0%	0.2%	0.9%
COc1ccc(CCNC(=O)CCc2c(C)c3cc4c(C)c(C)oc4cc3oc2=O)cc1OC	·	7.3%	-3.2%	·	·	·
O=C(CSc1nnc(SCc2cccc3ccccc23)s1)N/N=C/c1c[nH]c2ccccc12	0.0%	-26.0%	?	-1.0%	-0.2%	-6.1%
CC(=O)Nc1cccc(NC(=O)c2cc3ccccc3o2)c1	3.55µM*	11.2µM*	3.38µM*	?	-7.4%	5.8µM*
CCc1ccc(OCC(=O)N/N=C/c2ccc(OS(=O)(=O)c3ccc(C)cc3)c(OC)c2)cc1	-0.7%	4.0%	5.36µM*	-4.3%	10.8%	-0.9%
Cc1ccccc1C(=O)Nc1cccc(NC(=O)c2ccc(C(C)(C)C)cc2)c1	·	?	0.757µM*	·	·	·
O=C(CNC(=O)c1ccco1)OCc1c(F)cccc1Cl	1.3%	18.8%	15.1µM*	-8.5%	-2.6%	3.9%
CC1(c2ccccc2)CC(C)(C)N(C(=O)c2ccccc2Cl)c2ccccc21 (configuration not stated)	·	-3.4%	-15.9%	·	·	·
Oc1ccc(/C=N\Nc2cc(N3CCOCC3)nc(N3CCOCC3)n2)c(O)c1	-6.4%	-2.1%	?	-8.2%	-3.9%	-1.7%
Cc1cc(C)c2nc(N3CCN(C(=O)c4cccs4)CC3)sc2c1	-1.0%	·	?	2.0%	4.4%	25.7%
Cc1ccc(-n2c(C)cc(/C=C3\NC(=O)NC3=O)c2C)c(C)c1	1.2%	-8.7%	8.49µM*	2.1%	-2.3%	8.3%
Cc1cccc(C(=O)Nc2cccc(Br)c2)c1[N+](=O)[O-]	-1.8%	·	?	7.7%	-21.3%	-0.4%
COc1ccccc1NC(=O)Nc1ccc(N2CCOCC2)cc1	?	112.1%	16.9µM*	?	-8.2%	?
COc1ccc(Nc2nccc3c2nnn3C)cc1	1.26µM*	?	10.7µM*	2.24µM*	1.4%	5.8µM*
Cc1ccc(Nc2ccc(N3CCN(C(=O)c4ccc([N+](=O)[O-])cc4Cl)CC3)nn2)cc1	·	·	-10.6%	·	·	·
COc1ccc(S(=O)(=O)N2CCN(C(=O)c3c(C)nn(-c4ccccc4)c3C)CC2)cc1	1.6%	·	-1.4%	-2.0%	-3.5%	-0.1%
O=c1c2c(-c3ccc(Cl)cc3)ccnc2[nH]n1-c1ccccc1	·	4.6%	-14.0%	·	·	·
COc1ccc(NC(=O)c2ncn[nH]2)cc1	13.9%	10.5%	15.1µM*	21.9%	-2.0%	8.5%
COc1ccc(-c2noc(N(C)CC(=O)Nc3cccc(C(F)(F)F)c3)n2)cc1	?	9.1%	8.49µM*	22.3%	14.7%	2.1%
O=C(O)C[C@H](NC(=O)CP(=O)(O)O)C(=O)O.[NH-][C@@H]1CCCC[C@@H]1[NH-].[Pt]	·	2.51µM*	·	·	·	·
CCOc1ccc(/C=C/C2=NNC(=O)CC2)cc1	?	11.2µM*	15.1µM*	?	-6.7%	18.3µM*
COc1ccc(NC(=O)Nc2ccccc2OC)cc1	?	?	8.49µM*	?	-23.6%	9.2µM*
CS(=O)(=O)Nc1ccccc1C(=O)OCC(=O)N1CCC(c2ccccc2)=N1	1.8%	·	-1.1%	-8.5%	8.7%	0.6%
COc1cc2c(cc1OC)C(c1ccc(-c3ccc(Cl)c(Cl)c3)o1)=NCC2	-0.6%	-62.4%	15.1µM*	-8.2%	-9.5%	-16.4%
SMILES	NPC1 promoter act	SMN2 splice enh	FLuc counter	Rab9 promoter act	uPA surface inh	ELG1 genotoxic
Cc1cc(C(=O)Nc2cccnc2)no1	-0.3%	3.8%	-2.0%	-1.0%	·	3.6%
COC(=O)c1cc(=O)n(Cc2ccc(OC)c(OC)c2)c(=Nc2ccc(F)cc2)s1	-2.9%	-16.2%	-0.4%	-2.2%	4.47µM*	-5.4%
C#CCn1cc(C=C2C(=O)c3ccccc3C2=O)c2ccccc21	17.7%	21.6%	2.39µM*	2.7%	3.9%	17.4%
CCn1c(Cc2ccccc2)nnc1SCC(=O)Nc1nc(C)c(C)s1	2.2%	4.7%	-1.3%	1.9%	·	-2.9%
O=C(Nc1cccc(-c2ccc(N3CCOCC3)nn2)c1)c1ccc(Cl)cc1	?	·	2.13µM*	?	-1.6%	?
CCCCSc1nnc2n(-c3ccc(OC)cc3)c(=O)c3c4c(sc3n12)COC(C(C)C)C4 (configuration not stated)	·	3.1%	1.2%	·	·	·
O=C1C2C(C(=O)N1/N=C/c1cccc([N+](=O)[O-])c1)C1C=CC2C12CC2 (configuration not stated)	?	16.3%	7.57µM*	?	-1.5%	?
CCOC(=O)C1(CCc2ccccc2)CCN(C2Cc3ccccc3C2)CC1	?	·	15.1µM*	?	2.3%	-20.6%
COc1cc(C)ccc1OCc1cc(C(=O)N(Cc2nccn2C)C(C)C)no1	2.51µM*	·	10.7µM*	2.24µM*	-13.6%	?
CC(C)(C)OC(=O)N/N=C/c1ccc(Br)cc1	?	11.2µM*	12µM*	1.58µM*	1.3%	?
O=C(/C=C/c1ccoc1)c1ccccc1O	-2.8%	-6.9%	9.53µM*	-2.6%	1.2%	?
CC(=O)c1c(C)nc(-c2ccc(Cl)cc2)nc1N	3.55µM*	10µM*	6.75µM*	3.16µM*	2.9%	4.11µM*
CC1=C(C(=O)OC2CCCCCC2)C(c2c(F)cccc2Cl)CC(=O)N1 (configuration not stated)	·	-16.6%	?	·	·	·
O=C(Nc1nnc(S(=O)(=O)N2CCCCCC2)s1)c1ccccc1	?	·	6.75µM*	3.98µM*	3.8%	12.1%
O=C(O)c1ccccc1Nc1ccc([N+](=O)[O-])cc1	19.5%	7.08µM*	?	?	-18.4%	-1.8%
CCOC(=O)/C(C#N)=C/c1ccc(-c2ccc(C)cc2)o1	·	10.2%	3.79µM*	·	·	·
Cc1ccc(OCc2ccc(C(=O)N3CCCC3)o2)c([N+](=O)[O-])c1	20.2%	·	?	18.0%	-5.3%	14.5%
Cc1ccsc1/C=N/NC(=O)c1ccncc1	5.1%	1.7%	-11.9%	3.3%	7.3%	0.8%
COc1ccc(-n2c(=O)c(-c3ccc(Cl)cc3)nc3cnc(N4CCOCC4)nc32)cc1	·	2.2%	·	·	·	·
COc1cccc(C(=O)Nc2nnc(C3CCCO3)s2)c1 (configuration not stated)	2.82µM*	11.2µM*	15.1µM*	2.24µM*	0.8%	?
COc1ccc(CCN2CC(C(=O)NC3CCCCC3)CC2=O)cc1OC (configuration not stated)	5.5%	-23.1%	-4.8%	-0.1%	6.1%	-5.2%
COc1cc(NC(=O)CN2CCCN(Cc3cccc(F)c3)S2(=O)=O)cc(OC)c1	·	·	-0.4%	·	·	·
Cc1ccc(Cl)cc1NC(=O)CN1C(=O)c2ccccc2Sc2ncccc21	·	·	3.7%	·	·	·
CN(C)c1ccc(/C=C2\C(=N)N3N=C(CC(=O)N4CCCCC4)SC3=NC2=O)cc1	3.0%	·	13.5µM*	2.7%	0.8%	6.0%
O=C1CC(c2nc3ccccc3n2Cc2c(F)cccc2Cl)CN1c1cccc(C(F)(F)F)c1 (configuration not stated)	·	7.0%	-2.2%	·	·	·
COc1ccccc1-c1noc(-c2ccccc2C(=O)N2CCOCC2)n1	3.1%	8.8%	-0.3%	-6.1%	-1.1%	-5.6%
